Experimental data published in PubChem BioAssay (EPA / NIEHS).
Calls of active or inactive are those of the source. The calls were made as follows: active = hit-call score of the fitted dose curve at least 0.9, where 1 is the maximum; inactive = score below 0.9.

Key:
[1] = read-out: TIMP metallopeptidase inhibitor 2 (TIMP2), TIMP2 (gene 7077); assay: BSK_KF3CT_TIMP2: BioMAP Diversity Plus: KF3CT Assay for TIMP metallopeptidase inhibitor 2 (TIMP2) Biomarker Activity (AID 2283071); conditions: primary human keratinocytes with fibroblasts; actives raise or lower the signal
Outline: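 Human primary keratinocyte/foreskin fibroblast co-culture dosed with chemical and sampled at 24 h. TIMP-2 levels quantified by ELISA; bidirectional fitting against DMSO negative control as baseline.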

[2] = read-out: Transforming growth factor beta 1 (TGFb1), TGFB1 (gene 7040); assay: BSK_KF3CT_TGFb1: BioMAP Diversity Plus: KF3CT Assay for Transforming growth factor beta 1 (TGFb1) Biomarker Activity (AID 2283072); conditions: primary human keratinocytes with fibroblasts; actives raise or lower the signal
Outline: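 Human keratinocyte plus foreskin fibroblast primary co-culture, dosed with chemical for 24 h. TGF-b1 quantified by ELISA. Activity fitted bidirectionally against DMSO negative control as baseline.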

[3] = read-out: C-C motif chemokine 2 (Homo sapiens) (UniProt P13500); assay: BSK_KF3CT_MCP1: BioMAP Diversity Plus: KF3CT Assay for Monocyte Chemoattractant Protein 1 (MCP1/CCL2) Biomarker Activity (AID 2283073); conditions: primary human keratinocytes with fibroblasts; actives raise or lower the signal
Outline: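 KF3CT skin co-culture (keratinocytes/foreskin fibroblasts), 24 h post-dose; MCP-1 by ELISA; gain/loss of signal fit bidirectionally vs DMSO baseline.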

[4] = read-out: Matrix Metallopeptidase 9 (MMP9), MMP9 (gene 4318); assay: BSK_KF3CT_MMP9: BioMAP Diversity Plus: KF3CT Assay for Matrix Metallopeptidase 9 (MMP9) Biomarker Activity (AID 2283074); conditions: primary human keratinocytes with fibroblasts; actives raise or lower the signal
Outline: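 Human keratinocyte/foreskin fibroblast co-culture; compound added; 24 h; MMP-9 by ELISA; bidirectional fit vs DMSO baseline.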

CD40, CD40 (gene 958) [5] = assay: BSK_LPS_CD40: BioMAP Diversity Plus: LPS Assay for CD40 Biomarker Activity (AID 2283076); conditions: primary human HUVEC with PBMC; actives raise or lower the signal
Outline: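 ELISA readout of CD40 in HUVEC/PBMC co-culture (BSK_LPS system), 24 h post-dosing; bidirectional curve fit, DMSO baseline; parallel SRB total-protein staining for cytotoxicity.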

[6] = read-out: E-selectin (Homo sapiens) (UniProt P16581); assay: BSK_LPS_Eselectin: BioMAP Diversity Plus: LPS Assay for Eselectin Biomarker Activity (AID 2283077); conditions: primary human HUVEC with PBMC; actives raise or lower the signal
Outline: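 ELISA readout of E-selectin, 24 h post-dose, HUVEC + PBMC co-culture (LPS system). Gain or loss of signal vs DMSO baseline, bidirectional fit.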

[7] = read-out: Interleukin-8 (IL8), CXCL8 (gene 3576); assay: BSK_LPS_IL8: BioMAP Diversity Plus: LPS Assay for Interleukin-8 (IL8) Biomarker Activity (AID 2283078); conditions: primary human HUVEC with PBMC; actives raise or lower the signal
Outline: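 HUVEC + PBMC co-culture, LPS-activated; test chemicals dosed, IL-8 read by ELISA at 24 h. Bidirectional curve fit vs DMSO baseline (gain or loss of signal).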

[8] = BSK_LPS_SRB: Viability Assessment in the BioMAP Diversity Plus: LPS Assay (AID 2283079); conditions: primary human HUVEC with PBMC;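 also: total protein by sulforhodamine B absorbance as a cytotoxicity measure; measured one day after compound addition; fitted in both directions against DMSO so loss or gain of signal counts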
Outline: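 HUVEC + PBMC co-culture, LPS-stimulated; compound 24 h. 10% TCA fix, 0.1% SRB stain, A560. Bidirectional fit vs DMSO.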

[9] = read-out: Interleukin-1 alpha (IL1a), IL1A (gene 3552); assay: BSK_LPS_IL1a: BioMAP Diversity Plus: LPS Assay for Interleukin-1 alpha (IL1a) Biomarker Activity (AID 2283080); conditions: primary human HUVEC with PBMC; actives raise or lower the signal
Outline: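 HUVEC/PBMC co-culture, LPS system; 24 h after dosing; IL-1a by ELISA; gain or loss of signal fitted bidirectionally vs DMSO baseline.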

[10] = read-out: Monocyte Chemoattractant Protein-1 (MCP1), CCL2 (gene 6347); assay: BSK_LPS_MCP1: BioMAP Diversity Plus: LPS Assay for Monocyte Chemoattractant Protein-1 (MCP1) Biomarker Activity (AID 2283081); conditions: primary human HUVEC with PBMC; actives raise or lower the signal;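 as to AC50: secreted MCP-1 protein quantified by ELISA in culture supernatant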
Outline: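 ELISA read-out of MCP-1 after 24 h chemical dosing of a human umbilical vein endothelial cell/peripheral blood mononuclear cell co-culture stimulated with LPS. Gain or loss of signal fitted relative to DMSO controls.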

[11] = BSK_LPS_PGE2: BioMAP Diversity Plus: LPS Assay for Prostaglandin E2 (PGE2) Biomarker Activity (AID 2283082); conditions: primary human HUVEC with PBMC; actives raise or lower the signal;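 as to AC50: secreted prostaglandin E2 measured by ELISA in LPS-stimulated co-culture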
Outline: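 HUVEC plus PBMC co-culture stimulated with LPS; secreted PGE2 quantified by ELISA 24 h after chemical dosing. Activity fitted bidirectionally against DMSO as negative control and baseline; parallel SRB total-protein staining served as cytotoxicity check.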

[12] = read-out: Macrophage colony-stimulating factor (MCSF), CSF1 (gene 1435); assay: BSK_LPS_MCSF: BioMAP Diversity Plus: LPS Assay for Macrophage colony-stimulating factor (MCSF) Biomarker Activity (AID 2283083); conditions: primary human HUVEC with PBMC; actives raise or lower the signal
Outline: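 HUVEC + PBMC co-culture (human primary), 24 h post-dose; M-CSF by ELISA; gain/loss of signal fitted bidirectionally vs DMSO baseline.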

[13] = read-out: Tissue Factor, F3 (gene 2152); assay: BSK_LPS_TissueFactor: BioMAP Diversity Plus: LPS Assay for Tissue Factor Biomarker Activity (AID 2283084); conditions: primary human HUVEC with PBMC; actives raise or lower the signal
Outline: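 HUVEC/PBMC co-culture, LPS-activated; CD142 ELISA read 24 h post-dose; bidirectional curve fit vs DMSO negative control.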

[14] = read-out: Tumor necrosis factor (Homo sapiens) (UniProt P01375); assay: BSK_LPS_TNFa: BioMAP Diversity Plus: LPS Assay for Tumour Necrosis Factor alpha (TNFa) Biomarker Activity (AID 2283085); conditions: primary human HUVEC with PBMC; actives raise or lower the signal
Outline: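 Human umbilical vein endothelial cells co-cultured with PBMC were exposed to test chemical and TNFa measured by ELISA 24 h after dosing. Bidirectional curve fitting was done relative to DMSO as negative control and baseline.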

[15] = read-out: Vascular cell adhesion molecule 1 (VCAM1), VCAM1 (gene 7412); assay: BSK_LPS_VCAM1: BioMAP Diversity Plus: LPS Assay for Vascular cell adhesion molecule 1 (VCAM1) Biomarker Activity (AID 2283086); conditions: primary human HUVEC with PBMC; actives raise or lower the signal
Outline: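 Human umbilical vein endothelial cells co-cultured with peripheral blood mononuclear cells under LPS stimulation were exposed to test chemical for 24 h. VCAM-1 levels were then measured by ELISA, with bidirectional curve fitting relative to DMSO as negative control and baseline.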

CD38, CD38 (gene 952) = assay: BSK_SAg_CD38: BioMAP Diversity Plus: SAg Assay for CD38 Biomarker Activity (AID 2283087); conditions: primary human HUVEC with PBMC; actives raise or lower the signal
Outline: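 Fluorescence ELISA of cell-surface CD38 served as the read-out, with either increase or decrease fitted against DMSO controls. Cells were a human umbilical vein endothelium plus PBMC co-culture under SEB/TSST-1 stimulation, measured 24 h after dosing.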

CD40, CD40 (gene 958) [16] = assay: BSK_SAg_CD40: BioMAP Diversity Plus: SAg Assay for CD40 Biomarker Activity (AID 2283088); conditions: primary human HUVEC with PBMC; actives raise or lower the signal
Outline: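 HUVEC/PBMC co-culture, 24 h post-dose; CD40 by ELISA, fluorescence intensity; bidirectional fit vs DMSO negative control.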

CD69, CD69 (gene 969) = assay: BSK_SAg_CD69: BioMAP Diversity Plus: SAg Assay for CD69 Biomarker Activity (AID 2283089); conditions: primary human HUVEC with PBMC; actives raise or lower the signal;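 as to AC50: cell surface CD69 protein quantified by ELISA with fluorescence detection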
Outline: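 ELISA, fluorescence read-out: CD69 on human umbilical vein endothelial cell + PBMC co-culture, 24 h post-dosing. Gain or loss of signal fitted bidirectionally against DMSO baseline.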

[17] = read-out: Monocyte Chemoattractant Protein-1 (MCP1), CCL2 (gene 6347); assay: BSK_SAg_MCP1: BioMAP Diversity Plus: SAg Assay for Monocyte Chemoattractant Protein-1 (MCP1) Biomarker Activity (AID 2283090); conditions: primary human HUVEC with PBMC; actives raise or lower the signal
Outline: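 MCP-1 levels in the endothelial–PBMC SAg co-culture were quantified by ELISA at 24 h post-dosing; both increases and decreases versus DMSO scored. Cytotoxicity monitored by SRB total protein in parallel cultures.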

Measured: AC50

Sequence of Tumor necrosis factor (Homo sapiens) (P01375 whole entry, looked up): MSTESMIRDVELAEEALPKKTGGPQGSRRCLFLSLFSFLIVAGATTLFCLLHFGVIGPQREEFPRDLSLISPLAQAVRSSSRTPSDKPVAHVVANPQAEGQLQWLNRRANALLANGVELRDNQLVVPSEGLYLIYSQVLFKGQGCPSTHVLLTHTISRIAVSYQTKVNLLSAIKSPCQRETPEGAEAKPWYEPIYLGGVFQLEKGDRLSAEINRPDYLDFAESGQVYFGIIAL
Sequence of E-selectin (Homo sapiens) (P16581 whole entry, looked up): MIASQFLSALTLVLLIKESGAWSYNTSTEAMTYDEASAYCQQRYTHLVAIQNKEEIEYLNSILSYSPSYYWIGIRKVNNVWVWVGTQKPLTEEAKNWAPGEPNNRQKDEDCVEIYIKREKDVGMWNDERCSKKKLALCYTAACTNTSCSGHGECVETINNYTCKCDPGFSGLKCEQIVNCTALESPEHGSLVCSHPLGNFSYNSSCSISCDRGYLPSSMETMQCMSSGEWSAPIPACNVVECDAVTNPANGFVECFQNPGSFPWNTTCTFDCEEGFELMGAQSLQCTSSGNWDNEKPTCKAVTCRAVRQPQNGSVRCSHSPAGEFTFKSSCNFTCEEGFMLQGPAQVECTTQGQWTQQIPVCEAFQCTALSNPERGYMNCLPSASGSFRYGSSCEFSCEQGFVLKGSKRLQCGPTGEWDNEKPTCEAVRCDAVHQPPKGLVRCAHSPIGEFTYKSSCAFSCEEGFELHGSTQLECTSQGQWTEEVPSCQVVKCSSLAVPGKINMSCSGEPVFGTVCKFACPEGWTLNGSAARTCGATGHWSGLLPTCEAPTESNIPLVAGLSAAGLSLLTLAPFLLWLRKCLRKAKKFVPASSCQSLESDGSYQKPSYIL

CC(Oc1cccc(Cl)c1)C(=O)O (stereo not given)
inactive: all assays above

COc1ccc(C(=CC(=O)N2CCOCC2)c2ccc(Cl)cc2)cc1OC
active: CD40, CD40 (gene 958) [5] 14.1 µM | [6] 10.3 µM | [10] 1.25 µM | [12] 12.8 µM | [14] 1.4 µM | CD38, CD38 (gene 952) 17.4 µM | CD40, CD40 (gene 958) [16] 6.93 µM | CD69, CD69 (gene 969) 4.3 µM | [17] 12.8 µM
inactive: [1] | [2] | [3] | [4] | [7] | [8] | [9] | [11] | [13]

CCC(=O)Nc1ccc(Cl)c(Cl)c1
active: [11] 8.77 µM
not listed: [15]
inactive: all other assays above
